These results are taken from PubChem BioAssay (Tox21).

Values joined by “and” are separate entries in the source; they are usually repeats but may differ in a detail not shown here. Identical values can stand only once. Records with an inconclusive call do not appear. A call without a number means that no potency is given here. Some compounds were tested as several samples or in several runs, with calls that do not always agree. Active and inactive are the calls of the source. Calls follow the shape of the dose curve; as a rule, active = well fitted inhibition curve with a large enough effect in the signal ratio in the repeat runs; inconclusive = weak or mixed curves, or effect the other way; inactive = flat fitted curve, though single readings scatter; the % refers to the signal ratio.
Potency is read from the fitted curve at half-maximal effect.

The assay is described as follows: qHTS assay for small molecule disruptors of the mitochondrial membrane potential (AID 720635). To be noted: HepG2 mitochondrial membrane potential, Mito-MPS dye ratio; series mostly up to 83.2 µM; ratio activity, negative = MMP loss: at the top concentration. An excerpt: U.S. Tox21 Program National Center for Advancing Translational Sciences [NCATS] NIH Chemical Genomics Center [NCGC] U.S. Environmental Protection Agency [EPA] National Institutes of Environmental Health Sciences [NIEHS] National Toxicology Program [NTP] U.S. Food and Drug Administration [FDA] Tox21 Assay Overview: Mitochondrial membrane potential (MMP), one of the parameters for mitochondrial function, is generated by mitochondrial electron transport chain that creates an electrochemical gradient by a series of redox reactions. This gradient drives the synthesis of ATP, a crucial molecule for various cellular processes. Measuring MMP in living cells is commonly used to assess the effect of chemicals on mitochondrial function. […] The dye accumulates in the mitochondria of healthy cells as aggregates, with red fluorescence. The mitochondrial potential collapses and the dye can no longer accumulate in the mitochondria and remains in the cytoplasm in monomers, with green fluorescence.
Tox21 Assay Protocol Summary: 2,000 HepG2 cells in 5 uL/well were dispensed into black, clear-bottom 1536-well plates using a Multidrop Combi (Thermo Scientific) dispenser. The assay plates were incubated overnight at 37C to allow cells to attach to the wells, followed by the transfer of 23 nL compound or DMSO vehicle by a pin tool (Kalypsys). The plates were incubated for 1 hr at 37C and 5% CO2, followed by the addition of 5 uL of 2X Mito-MPS dye (BD Biosciences) into each well using Flying Reagent Dispenser (Aurora Discovery) and then following 30 min incubation at 37C. Fluorescence intensity (490nm excitation and 535nm emission for monomers; and 540nm excitation and 590nm emissions for aggregates) was measured using an Envision plate reader.
`Cc1c(C(=O)O)c(O)cc2c1C(=O)c1c(O)c([C@@H]3O[C@H](CO)[C@@H](O)[C@H](O)[C@H]3O)c(O)c(O)c1C2=O`: the Potency entry was “inactive”.

For `CN(C)C(=O)Nc1ccc(Cl)c(Cl)c1`, the Potency is 29.8 µM (active). Turning to `CN(N=O)C(=O)N[C@@H]1[C@@H](O)[C@H](O)[C@@H](CO)O[C@@H]1O`, the Potency result was “inactive”. With `C1CCC(C(CC2CCCCN2)C2CCCCC2)CC1` (stereo not given), the Potency is 5.96 µM (active). With `O=C(O)CC(O)C(=O)O` (stereo not given), the Potency result was “inactive”. For the compound `Cn1c(=O)c2c(ncn2C)n(C)c1=O`, the “ratio activity, negative = MMP loss” value is 13.4% (inactive). On to `C/C=C/C=C/C(=O)O`, for which the Potency result is “inactive”. Still for that read-out and setting: as for `CC12CCC(CC1)C(C)(C)O2`, the entry is “inactive”. Take `C=C1CC[C@H](O)C/C1=C\C=C1/CCC[C@]2(C)[C@@H]([C@H](C)CCCC(C)C)CC[C@@H]12`: the “ratio activity, negative = MMP loss” value was -12.4% (inactive). Take `CCN(Cc1c(F)cccc1Cl)c1c([N+](=O)[O-])cc(C(F)(F)F)cc1[N+](=O)[O-]`: the Potency is 54.5 µM (active). Consider `NS(=O)(=O)O`, for which the Potency entry was “inactive”. As to `Cc1cccc(C)c1`, the Potency result was “inactive”.

Consider `CCCCNC(=O)NS(=O)(=O)c1ccc(C)cc1`, for which the Potency result is “inactive”. Take `O=c1[nH]cnc2c1ncn2[C@H]1CC[C@@H](CO)O1`: the “ratio activity, negative = MMP loss” value is -2.25% (inactive). With `CCCc1cc(=O)[nH]c(=S)[nH]1`, the “ratio activity, negative = MMP loss” value was -13.2% (inactive). Still for that read-out and setting: as for `CCCC[P+](CCCC)(CCCC)CCCC`, the figure is 3.71% (inactive). Turning to `CCCCC(CC)C(=O)O` (stereo not given), the Potency result was “inactive and 6.86 µM (active)”. As to `CCCCC1(COC(=O)CCC(=O)O)C(=O)N(c2ccccc2)N(c2ccccc2)C1=O`, the Potency entry is “inactive”. Turning to `OC[C@H]1O[C@H](O[C@]2(CCl)O[C@H](CCl)[C@@H](O)[C@@H]2O)[C@H](O)[C@@H](O)[C@H]1Cl`, the Potency result is “inactive”.

Regarding `CCOC(N)=O`, the Potency entry is “inactive”. For the compound `COc1ccc2cc(S(=O)(=O)N[C@H](CC(=O)N[C@H](Cc3ccc(CN4[C@H](C)CCC[C@@H]4C)cc3)C(=O)N(C)C(C)C)c3ccc4c(c3)OCO4)ccc2c1`, the Potency was 10.3 µM (active).

Turning to `CCCCCCCCCCCCCCCC[N+](C)(C)Cc1ccccc1`, the Potency was 4.22 µM (active) and 10 µM (active) and 13.9 µM (active). As to `CS(=O)(=O)OCCCCOS(C)(=O)=O`, the “ratio activity, negative = MMP loss” value was 26.1% (inactive).

As to `CN1CCC[C@H]1c1cccnc1`, the Potency result was “inactive”. Consider `CC1(C)O[C@@H]2C[C@H]3[C@@H]4CCC5=CC(=O)C=C[C@]5(C)[C@@]4(F)[C@@H](O)C[C@]3(C)[C@]2(C(=O)CO)O1`, for which the Potency entry is “inactive”. Consider `COc1ccc(C(Cl)=C(c2ccc(OC)cc2)c2ccc(OC)cc2)cc1`, for which the Potency was 13.6 µM (active) and 21.7 µM (active).

Take `O=C(O)c1ccccc1`: the Potency result was “inactive”. As for `NC1CCCCC1`, the Potency result was “inactive”.

As to `Nc1c(N=Nc2ccc(-c3ccc(N=Nc4cc(S(=O)(=O)O)c5ccccc5c4N)cc3)cc2)cc(S(=O)(=O)O)c2ccccc12`, the Potency was 17.2 µM (active). Take `CCc1nc(N)nc(N)c1-c1ccc(Cl)cc1`: the “ratio activity, negative = MMP loss” value is -14.5% (inactive). Consider `Cc1ncc([N+](=O)[O-])n1CCO`, for which the Potency result was “inactive”. Same read-out and setting: as for `Cc1ccc(S(=O)(=O)O)cc1`, the entry is “inactive”. Still for that read-out and setting: then `CC(O)(P(=O)(O)O)P(=O)(O)O`, with “inactive”; and `CCCCOC(=O)c1ccc(O)cc1`, with 23.7 µM (active) and 9.81 µM (active) and 19.3 µM (active); and `F[B-](F)(F)F`, with “inactive”. As for `CC(=O)CCC(=O)O`, the Potency entry was “inactive”. Consider `O=C(Nc1ncc([N+](=O)[O-])s1)c1cccs1`, for which the Potency is 0.668 µM (active). With `Cc1cc(C)nc(NS(=O)(=O)c2ccc(N)cc2)n1`, the “ratio activity, negative = MMP loss” value was 13.9% (inactive). Consider `CC(=O)C(=O)O`, for which the “ratio activity, negative = MMP loss” value is 13.1% (inactive). Consider `CN(C)CCOC(c1ccccc1)c1ccccc1`, for which the “ratio activity, negative = MMP loss” value is 18.3% (inactive).
